Laboratory results: PubChem BioAssay (NCI)
The panel holds about 79,000 compounds, 15% with a hit somewhere; the sample as a whole holds those more often. Activity calls are given as the source filed them. Rule as the data show it: active = growth inhibition above about 70%; inactive = the rest.

Key:
[1] = NCI Yeast Anticancer Drug Screen. Data for the rad50 strain (AID 155);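 also: 0% = growth of vehicle-only cultures of the same strain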; conditions: S. cerevisiae rad50 strain growth inhibition; at 50.0 µM; hits give high values
In short: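 Growth of the mutant yeast was measured after compound exposure and referenced to vehicle-treated cultures.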

[2] = NCI Yeast Anticancer Drug Screen. Data for the mec2-1 strain (AID 157); conditions: S. cerevisiae mec2-1 strain, at 50.0 µM, hits give high values
In short: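 Vehicle-treated cultures served as reference for growth inhibition of compound-exposed mec2-1 yeast.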

[3] = NCI Yeast Anticancer Drug Screen. Data for the sgs1 mgt1 strain (AID 161);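 also: 0% = growth of cultures given vehicle only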; conditions: S. cerevisiae sgs1 mgt1 strain, at 50.0 µM, hits give high values
In short: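 Inhibition of yeast growth, normalised to vehicle-treated controls, is reported for a strain bearing genetic alterations in DNA damage repair.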

[4] = NCI Yeast Anticancer Drug Screen. Data for the cln2 rad14 strain (AID 165);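 also: 0% = growth equal to vehicle treated cultures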; conditions: S. cerevisiae cln2 rad14 strain, at 50.0 µM, hits give high values
In short: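 Each compound was tested on cln2 rad14 yeast. Inhibition of growth was calculated against vehicle-exposed controls.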

[5] = NCI Yeast Anticancer Drug Screen. Data for the bub3 strain (AID 167); conditions: S. cerevisiae bub3 mutant strain, at 50.0 µM, hits give high values
In short: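 Whole-cell yeast assay. The mutant strain was incubated with compounds, and growth inhibition was determined by comparison with vehicle-treated cells.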

[6] = NCI Yeast Anticancer Drug Screen. Data for the mlh1 rad18 strain (AID 175); conditions: S. cerevisiae mlh1 rad18 strain growth inhibition; at 50.0 µM; hits give high values
In short: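 Vehicle-treated cultures served as the reference for growth inhibition in a yeast strain carrying DNA damage repair alterations exposed to each compound.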

Measured: growth inhibition

Cc1cccc2c1C(=O)C1(Cc3ccccc3C1=O)C2 (stereo unspecified)
inactive: [1] -13.4% | [2] -6.95% | [3] -15.1% | [4] -5.15% | [5] 2.4% | [6] -3.2%

CC(=O)c1cccc(NC(=O)Nc2cccc3ccccc23)c1
inactive: [1] 0.45% | [2] 5.7% | [3] 14.9% | [4] 2.75% | [5] 15.7% | [6] 2.7%

COC1/C=C\C=C(/C)C(=O)Nc2cc3nc4cccc(Br)c4oc-3c(c2=O)CC(C)CC(OC)C(O)C(C)/C=C(\C)C1OC(N)=O (stereo unspecified)
inactive: [1] 33.1% | [2] 21.8% | [3] 26.2% | [4] 21.9% | [5] 44.1% | [6] 16.5%

CC1CC(=O)C(CCC#N)=C(O)C1 (stereo unspecified)
inactive: [1] 4.85% | [2] -14.2% | [3] -8.15% | [4] -9.9% | [5] 5.55% | [6] 4.95%

Cn1c(=O)c2c(nc(OC3CCCCC3)n2C)n(C)c1=O
inactive: [1] 14.1% | [2] -1.3% | [3] 29.4% | [4] 26.1% | [5] 57.5% | [6] -2.95%

CN1CCC2c3c([nH]c4ccccc34)C(C)(C)OC2C1 (stereo unspecified)
inactive: [1] -11.9% | [2] -35.9% | [3] -33.6% | [4] 9.2% | [5] -24.6% | [6] 6.65%

O=C1CSC(c2ccccc2[N+](=O)[O-])N1c1ccc(-n2c(-c3ccccc3)nc3ccccc3c2=O)cc1 (stereo unspecified)
inactive: [1] -8.95% | [2] -10.1% | [3] -4.05% | [4] -16.1% | [5] 13.3% | [6] 7.6%

OC(C1COCO1)C1OCOC1C1COCO1 (stereo unspecified)
inactive: [1] 21.6% | [2] 9.45% | [3] 3.2% | [4] 3.55% | [5] -11.2% | [6] 6.15%

CC(Oc1ccc([N+](=O)[O-])cc1)c1ccccc1 (stereo unspecified)
inactive: [1] -21.6% | [2] -0.55% | [3] -3.7% | [4] -37.1% | [5] -23.4% | [6] 1.4%

O=Cc1ccccc1S(=O)(=O)O
inactive: [1] 6.65% | [2] 7.4% | [3] -6.5% | [4] -45.4% | [5] 11.2% | [6] -13.2%

CCN(CC)CCNc1ncnc2c1cnn2C
inactive: [1] 7.7% | [2] 1.8% | [3] -17.9% | [4] -4.5% | [5] -20.9% | [6] -8.9%

Cc1cc(S(=O)(=O)Nc2n[nH]c(Nc3ccccc3)n2)c(SCC(=O)O)cc1Cl
inactive: [1] 11.3% | [2] 52.8% | [3] 51.2% | [4] -0.25% | [5] -4.2% | [6] 23.1%

O=C1C(c2ccccc2)=C(c2ccccc2)c2ccc(Cl)cc21
inactive: [1] 13.7% | [2] 15.6% | [3] 8.85% | [4] 7.75% | [5] 0.45% | [6] 6.45%

COc1ccc2nc(C)c3c(c2c1)C(=O)N(CCCN1CCN(CCCN2C(=O)c4c(C)nc5ccc(OC)cc5c4C2=O)CC1)C3=O
inactive: [1] 0.6% | [2] 9.4% | [3] -7.5% | [4] -25.4% | [5] 2.15% | [6] 36.5%

O=C(COc1ccccc1)NCc1ccc(Cl)cc1
inactive: [1] 2.4% | [2] 2.05% | [3] 5.8% | [4] 7.15% | [5] 26.9% | [6] 21.9%

CC1C(O)CC2(C(C)C)CC12 (stereo unspecified)
inactive: [1] 4.85% | [2] -0.25% | [3] -8.7% | [4] 12.3% | [5] -18.1% | [6] -10.4%

CC(C)N1C(=O)NC(=O)C12CCN(Cc1ccccc1)CC2
inactive: [1] -1.5% | [2] -1.65% | [3] -5.9% | [4] -1.7% | [5] 11.6% | [6] -13.7%

NCCS/C=C\C(=O)OCc1ccc(Br)cc1
inactive: [1] 31.6% | [2] 4.4% | [3] 9.65% | [4] 6.45% | [5] 19.1% | [6] 54.1%

O=C(O)CC(NC(=O)C(CC(=O)OCc1ccccc1)NC(=O)OCc1ccccc1)C(=O)OCc1ccccc1 (stereo unspecified)
inactive: [1] 44.5% | [2] 20.6% | [3] 27.4% | [4] 24.4% | [5] -5.8% | [6] 36.6%

Cc1cc2ncn(C3CCCCO3)c2cc1C (stereo unspecified)
inactive: [1] 8.25% | [2] -10.8% | [3] -9.4% | [4] 13.3% | [5] 3.85% | [6] -26.4%

CCCCCCCCCCCCCCCCC1=CC(=O)C=C(OC)C1=O
inactive: [1] 13.4% | [2] 1.45% | [3] 23.4% | [4] -36% | [5] -0.15% | [6] 15.6%

NC(=O)c1ncc[nH]c1=O
inactive: [1] -0.65% | [2] 5.35% | [3] -12.6% | [4] 1.7% | [5] 4.2% | [6] -9.15%

C[n+]1ccc2ccccc2c1C#N
inactive: [1] 2.55% | [2] 10.6% | [3] -3.75% | [4] -0.35% | [5] 0.35% | [6] 14.9%

CS(C)(=O)=Nc1ccc(F)cc1
inactive: [1] 8.9% | [2] -7.6% | [3] -2.3% | [4] -21.7% | [5] -13.1% | [6] 3.25%

CC(Sc1ccccn1)C(=O)c1ccccc1 (stereo unspecified)
inactive: [1] -1.55% | [2] -6.75% | [3] -4.05% | [4] -52.5% | [5] -9.05% | [6] 1.2%

CN(C)CC(/C(Cc1ccccc1)=N\NC(=S)NN)c1ccccc1 (stereo unspecified)
inactive: [1] 23.1% | [2] 9.55% | [3] 38.2% | [4] 21.4% | [5] -3.25% | [6] 13.7%

O=C1OCCC2(CCN(Cc3ccccc3)CC2)O1
inactive: [1] 11.2% | [2] 9.35% | [3] 25.4% | [4] -0.3% | [5] -1.45% | [6] 24.3%

CC(C)(C)C(Br)CC(N)=O (stereo unspecified)
inactive: [1] 22.1% | [2] 1.55% | [3] 2% | [4] 4.3% | [5] -6.95% | [6] -6.85%

O.O.O=c1[nH]cc(CO)c(=O)[nH]1.[NH2-].[NH2-].[Pt+2]
inactive: [1] 14.1% | [2] -1.15% | [3] 14.5% | [4] 16.6% | [5] 0.45% | [6] 4.25%

CC1CCC(=O)C(C(=O)CC2CC(=O)NC(=O)C2)C1 (stereo unspecified)
inactive: [1] 31.6% | [2] 1.45% | [3] 19.7% | [4] -30.3% | [5] 2.3% | [6] 4.55%

Cc1ccc(NS(=O)(=O)c2ccc(F)cc2)cc1Cl
active: [1] 99.7% | [2] 99.3% | [3] 99.7% | [4] 99.3% | [5] 99.6% | [6] 99.8%

Cc1ccc(NC(=O)Oc2ccccn2)cc1
inactive: [1] -9.7% | [2] -30.5% | [3] -8.05% | [4] -4.4% | [5] -0.35% | [6] -6.25%

CC(C)C(N)C(=O)Nc1nncs1 (stereo unspecified)
inactive: [1] 11.6% | [2] -2.15% | [3] -8% | [4] -10.1% | [5] -33.6% | [6] -28.6%

C=C(C)COc1ccc(C)cc1Br
inactive: [1] -4.05% | [2] -4.05% | [3] 0% | [4] -51.8% | [5] 7.1% | [6] -13%

Cn1cc2c(=O)n(OS(=O)(=O)c3ccccc3)c(=O)[nH]c2n1
inactive: [1] 12.8% | [2] -11.8% | [3] -4.55% | [4] -4.4% | [5] -5.2% | [6] 8.8%

COc1ccc2c(c1)C(C)(C(N)=O)CCC2 (stereo unspecified)
inactive: [1] 3.25% | [2] 4.8% | [3] 3.7% | [4] 5.5% | [5] -12.2% | [6] -13.2%

NNC(=O)NN1C(=O)c2cc(S(=O)(=O)O)cc3c(N)c(S(=O)(=O)O)cc(c23)C1=O
inactive: [1] 35.2% | [2] -3.05% | [3] 14.6% | [4] 6.35% | [5] -5.45% | [6] 10.3%

COc1cccc(Br)c1OC
inactive: [1] -5.4% | [2] 1.2% | [3] 20.8% | [4] 38.6% | [5] 31.9% | [6] -3.1%

O=c1c2ccccc2on1CN1CCN(Cn2oc3ccccc3c2=O)CC1
inactive: [1] 3.6% | [2] -11.1% | [3] -8% | [4] -12.9% | [5] -12.1% | [6] 5.05%

CSS(=O)(=O)C(c1ccccc1)c1ccccc1
inactive: [1] -14.6% | [2] 2.55% | [3] -2.1% | [4] -2.45% | [5] 60.2% | [6] -14.8%

CCCCNC(=S)C(=S)NCCCC
inactive: [1] 10.7% | [2] -0.3% | [3] 0.05% | [4] 26.9% | [5] 17.4% | [6] -11.2%
